From PubChem BioAssay AID1159580 (chemical genetic matrix, 2015)
In all, about 5,500 compounds went through this assay and about 2,000 (36%) were called active. Another 18% or so got no clear call; they are omitted. No stated cut-off is given here; in the data, active means normalized growth mostly below about 0.91 (no sharp cut-off); inconclusive means no clear call, values can overlap the other calls; inactive means mostly above about 0.92. The list shows a part of the results.

Test: chemical genetic growth profiling, strain panel (AID 1159580);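 further: tested at 20 µM; growth read once vehicle control cultures reached saturation at 30 °C; 1 = growth at the plate median or of vehicle wells; lower values mean less growth of the strain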
Details: S. cerevisiae deletion strains, growth OD

Measured: normalized growth

COc1ccc(OC)c(-c2ccn[nH]2)c1OCc1ccccc1
inactive: locus YAR019C, strain CDC15, active compounds read low 0.995 | locus YBL105C, strain PKC1, active compounds read low 0.998 | locus YBR135W, strain CKS1, active compounds read low 0.994 | locus YBR136W, strain MEC1, active compounds read low 0.987 | locus YBR160W, strain CDC28, active compounds read low 0.994 | locus YDL017W, strain CDC7, active compounds read low 0.997 | locus YDL028C, strain MPS1, active compounds read low 0.974 | locus YDL101C, strain DUN1, active compounds read low 0.979 | locus YDL108W, strain KIN28, active compounds read low 0.987 | locus YDL132W, strain cdc53, active compounds read low 0.987 | locus YDL214C, strain PRR2, active compounds read low 0.893 | locus YDR052C, strain DBF4, active compounds read low 0.989 | locus YDR054C, strain cdc34, active compounds read low 0.985 | locus YDR226W, strain ADK1, active compounds read low 0.998 | locus YDR477W, strain SNF1, active compounds read low 0.905 | locus YER123W, strain YCK3, active compounds read low 0.762 | locus YER133W, strain GLC7, active compounds read low 0.886 | locus YFL009W, strain cdc4, active compounds read low 0.998 | locus YFL029C, strain CAK1, active compounds read low 0.995 | locus YFR003C, strain YPI1, active compounds read low 0.993 | locus YFR019W, strain FAB1, active compounds read low 0.832 | locus YFR028C, strain CDC14, active compounds read low 0.993 | locus YGR040W, strain KSS1, active compounds read low 0.874 | locus YGR052W, strain FMP48, active compounds read low 0.948 | locus YGR092W, strain DBF2, active compounds read low 0.864 | locus YHR030C, strain SLT2, active compounds read low 0.986 | locus YHR079C, strain IRE1, active compounds read low 0.999 | locus YHR082C, strain KSP1, active compounds read low 0.974 | locus YHR205W, strain SCH9, active compounds read low 0.97 | locus YIL147C, strain SLN1, active compounds read low 0.97 | locus YJL095W, strain BCK1, active compounds read low 0.953 | locus YJL128C, strain PBS2, active compounds read low 0.981 | locus YJL157C, strain FAR1, active compounds read low 0.887 | locus YJR016C, strain ILV3, active compounds read low 1 | locus YJR066W, strain TOR1 (second series), active compounds read low 0.808 | locus YJR066W, strain TOR1, active compounds read low 0.96 | locus YKL048C, strain ELM1, active compounds read low 0.948 | locus YKL067W, strain YNK1, active compounds read low 0.907 | locus YKL101W, strain HSL1, active compounds read low 0.926 | locus YKL193C, strain SDS22, active compounds read low 0.989 | locus YKL203C, strain TOR2, active compounds read low 0.953 | locus YLR113W, strain HOG1, active compounds read low 1.01 | locus YLR133W, strain CKI1, active compounds read low 0.924 | locus YLR403W, strain SFP1, active compounds read low 0.883 | locus YML070W, strain DAK1, active compounds read low 0.877 | locus YMR001C, strain CDC5, active compounds read low 0.993 | locus YMR205C, strain PFK2 (second series), active compounds read low 0.908 | locus YMR277W, strain FCP1, active compounds read low 0.993 | locus YNL006W, strain LST8, active compounds read low 0.985 | locus YNL020C, strain ARK1, active compounds read low 0.903 | locus YNL161W, strain CBK1, active compounds read low 0.995 | locus YNL183C, strain NPR1, active compounds read low 0.969 | locus YNL207W, strain RIO2, active compounds read low 0.997 | locus YNL222W, strain SSU72, active compounds read low 1 | locus YNL307C, strain MCK1 (second series), active compounds read low 0.922 | locus YOL078W, strain AVO1, active compounds read low 0.994 | locus YOL136C, strain PFK27, active compounds read low 0.908 | locus YOR061W, strain CKA2, active compounds read low 0.871 | locus YOR119C, strain RIO1, active compounds read low 0.936 | locus YOR231W, strain MKK1, active compounds read low 0.992 | locus YOR329C, strain SCD5, active compounds read low 0.999 | locus YPL031C, strain PHO85, active compounds read low 0.87 | locus YPL153C, strain RAD53, active compounds read low 0.869 | locus YPL204W, strain HRR25, active compounds read low 0.892 | locus YPL209C, strain IPL1, active compounds read low 0.994 | locus YPL256C, strain CLN2, active compounds read low 1.02 | locus YPR025C, strain CCL1, active compounds read low 0.994 | locus YPR106W, strain ISR1, active compounds read low 1 | locus YPR111W, strain DBF20, active compounds read low 0.999 | strain NNK1, active compounds read low 0.994 | strain TSCII, active compounds read low 0.992
